Source: PubChem BioAssay AID1918 (Vanderbilt High Throughput Screening Facility, 2009)
Hit rate of the full screen: of about 130,000 compounds, about 2,500 (1.9%) were called active. The sample holds actives, similar compounds and a random draw of the others, so the mix is not that of the screen.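 Rule for the calls: active = signal ratio slope over the read window, or its plate-corrected B-score, at least 3 SD from the plate mean, either direction; inactive = the rest.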

Biological target: ATP-sensitive inward rectifier potassium channel 1 (Homo sapiens) (UniProt P48048)
Sequence (P48048 whole entry, looked up): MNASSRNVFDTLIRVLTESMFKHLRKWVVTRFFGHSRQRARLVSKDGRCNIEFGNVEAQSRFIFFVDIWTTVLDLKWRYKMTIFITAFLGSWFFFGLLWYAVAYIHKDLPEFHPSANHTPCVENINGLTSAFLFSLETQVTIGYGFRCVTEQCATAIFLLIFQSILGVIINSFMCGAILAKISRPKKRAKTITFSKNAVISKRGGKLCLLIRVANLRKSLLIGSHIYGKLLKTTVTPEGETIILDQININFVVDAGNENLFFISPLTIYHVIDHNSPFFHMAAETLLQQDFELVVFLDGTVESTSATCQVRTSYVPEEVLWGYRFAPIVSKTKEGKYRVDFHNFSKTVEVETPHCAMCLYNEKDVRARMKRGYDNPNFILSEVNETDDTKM
Test: ROMK potassium channel modulators, primary screen, cell-based, thallium flux, MLSMR library (AID 1918);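 note: B-score of the F/F0 ratio slope over 7 to 12 s after thallium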
Settings: Tet-inducible ROMK, thallium flux fluorescence; at 10 µM; actives lie on both sides

B-score, inactive:
CCc1nnc(NC(=O)CSc2nc(SC)ns2)s1 -0.0846
CCn1cc(C(=O)NCc2ccc3c(c2)OCO3)c2cc(OC)c(OC)cc2c1=O 2.18
O=c1[nH]n2c(-c3ccccc3)nc(O)c2c2ccccc12 2.45
CN(Cc1ccccc1)Cc1ccccc1F 0.0291
O=S(=O)(Nc1ncccn1)c1ccc(NS(=O)(=O)c2cccc(Cl)c2Cl)cc1 0.305
O=c1[nH]c(-c2ccccc2)c(-c2ccccc2)[nH]1 -0.0963
Cc1ccc(C)c(NC(=O)CCC(=O)N/N=C2/CC(=O)CC(C)(C)C2)c1 -0.197
COc1cccc(-n2c(=S)[nH]c3c(oc4ccccc43)c2=O)c1 -0.508
Cc1[nH]n(-c2cccc(Cl)c2)c(=O)c1/C=N/n1c(C)nc2ccccc2c1=O 0.302
NS(=O)(=O)c1ccc(NC(=O)/C=C/c2ccccc2Cl)cc1 0.913
Cc1[nH]n(-c2ccc(Cl)cc2)c(=O)c1/C=N/n1c(C)nc2ccccc2c1=O -0.843
CN(C)c1ccc(/C=C/C(=O)c2ccc(C(C)(C)C)cc2)cc1[N+](=O)[O-] -0.617
CCOc1ccccc1N1CCN(C(=O)COc2ccc3c(C)cc(=O)oc3c2)CC1 0.824
CCC(=O)Nc1sc(C(=O)Nc2ccccc2)c(C)c1C(=O)OC -1.11
O=C(NCc1ccc2c(c1)OCO2)c1ccc2c(c1)C(=O)N(CC1CCCO1)C2=O (stereo not drawn) 0.455
COc1cc2sc(C)nc2cc1C 1.46
Cc1ccc(NC(=O)C(=O)NCC2CCN(C(=O)c3cccc([N+](=O)[O-])c3)CC2)cc1 0.475
Cc1cs/c(=N\N=C\c2ccc(O)cc2)n1Cc1ccco1 -2.07
Cc1cccc(NC(=S)Nc2ccc(Cl)c(Cl)c2)c1 0.116
O=C(N/C(=C\c1ccc(F)cc1)C(=O)N1CCCCCC1)c1ccccc1 0.658
Cn1cnc(S(=O)(=O)Nc2ccc3c(c2)OCCO3)c1 1.18
Cc1ccc(C(=O)O)cc1NC(=O)c1ccc(Cn2nc(C)c(Cl)c2C)o1 -0.188
CSc1ccccc1NC(=O)CN(C)CC(=O)Nc1ccc(Cl)cc1[N+](=O)[O-] -1.12
O=C(CN1CCCCC1)Nc1ccccc1Cl 1.02
O=C(Nn1c(-c2ccccc2)nc2ccccc2c1=O)c1ccc([N+](=O)[O-])cc1 1.18
CCCCOCCCNC(=O)c1ccccc1OCC -0.181
Cc1ccc(-n2c(O)c(C=Nc3ccc(S(=O)(=O)Nc4ncccn4)cc3)c3ccccc3c2=O)cc1C 0.113
Cc1cccc2cc(CN(Cc3ccc4c(c3)OCO4)Cc3nnnn3C3CCCC3)c(=O)[nH]c12 0.0136
COc1cccc(C2Nc3cccc4cccc(c34)N2)c1 -0.051
Cc1cc(/C=N/NC(=O)c2cccnc2)c(C)n1CC(C)C 1.51
CCOC(=O)CSc1ccccn1 -0.519
COc1ccc(CCNC(=O)CC2SC(=Nc3cc(C)cc(C)c3)NC2=O)cc1OC (stereo not drawn) -0.14
O=S(=O)(NCc1ccco1)c1cnc(Cl)c(Cl)c1 0.266
CC(C)OCCCNc1ncnc2c1[nH]c1ccc(F)cc12 -2.49
COCc1c(N)c(C)nc(Cl)c1C#N 0.228
Cc1ccc([N+](=O)[O-])c(OCCCNCC(C)O)c1 (stereo not drawn) -0.00821
C/C(=N\Nc1nc(N2CCOCC2)nc(N2CCOCC2)n1)c1ccc([N+](=O)[O-])cc1 0.473
Cc1cc(C(=O)N/N=C\C(Br)=C\c2ccccc2)c(C)o1 -0.321
Oc1c(C=Nc2cccc3nsnc23)ccc2ccccc12 -0.773
COC(=O)C(C)C1Sc2ccccc2NC1=O (stereo not drawn) -0.193
Cc1ccc2nc(COc3ccc(N(C)S(=O)(=O)c4ccccc4)cc3)cc(=O)n2c1 0.648
COc1ccc(S(=O)(=O)N2CCCCCC2)cc1C(=O)OCC(=O)Nc1cc(C)on1 0.559
CCC1(C)Cc2c(sc3nc4n(c(=O)c23)CCCS4)CO1 (stereo not drawn) -0.196
CCOC(=O)c1ccc(N2C(=O)CC(N3CCN(C(=O)c4ccccc4)CC3)C2=O)cc1 (stereo not drawn) -0.67
COc1ccc(-c2nc3cnccn3c2NC(C)(C)CC(C)(C)C)cc1O -0.227
Cc1ccc(OCC(=O)NNC(=S)NCc2ccccc2)cc1 0.804
O=c1cnnc(Nc2ccccc2F)[nH]1 0.476
C/C(=N/NC(=O)CSc1ccccn1)c1ccc([N+](=O)[O-])cc1 -0.494
COc1ccc(-c2[nH]ncc2CN(C)Cc2cc(C)[nH]n2)c(F)c1 0.139
CC(=O)Nc1ccc(OCCC[n+]2cccc(C(=O)[O-])c2)cc1 0.158
COc1cccc(CN(C)CC(=O)NCc2ccccc2Cl)c1OC -0.0981
CSCCNCc1cn(-c2ccc(F)cc2F)nc1-c1ccccc1C -0.924
CN(C)CCCN(Cc1cc2cc3c(cc2[nH]c1=O)OCCO3)C(=O)NC1CCCCC1 0.033
CN1/C(=C\C(=O)c2cccnc2Cl)C(C)(C)c2ccccc21 0.168
S=c1[nH]nc(-c2ccccc2)n1/N=C/c1c[nH]c2ccccc12 1.36
COc1cc(NC(=S)NCc2ccc(S(N)(=O)=O)cc2)cc(OC)c1 2.23
COc1cc2c(cc1OC)C(C(C)C)=NC(C)(C)C2 -0.0102
O=C(CN1CCC(O)(c2ccccc2)CC1)Nc1ccc2c(c1)OCCO2 0.414
C=CCNC(=O)COC(=O)CNC(=O)c1cc(Cl)cc([N+](=O)[O-])c1 0.319
Cc1ccc(SCCC(=O)NCc2ccccn2)cc1 -0.142
CCOC(=O)c1ccc(-c2ccc(C(=O)Nc3cccnc3)o2)cc1 0.149
O=S(=O)(c1ccc2c(c1)OCCO2)N1CCc2ccccc21 0.399
COC(=O)CNc1nc(Cl)nc(N2CCC(C)CC2)n1 -0.416
COC(=O)COc1ccc(C2NC(=O)NC(C)=C2C(=O)NCc2ccccc2)cc1OC (stereo not drawn) 0.834
COc1ccc(C2C(C(C)=O)=C(O)C(=O)N2c2nccs2)cc1 (stereo not drawn) 0.28
Cc1cc(NS(=O)(=O)c2ccc(NC(=O)c3cccc(OC(F)F)c3)cc2)nc(C)n1 0.878
CCOC(=O)Cn1c(N)c(C(=O)OC)sc1=S -0.216
COc1cccc(NC(=S)N(Cc2ccc(C)cc2)Cc2ccccn2)c1 0.0921
CCC(C)(C)NC(=O)C(c1cccc(OC)c1OC)N(CC(C)C)C(=O)CCC(=O)Nc1cc(C)on1 (stereo not drawn) -1.25
Cc1noc(COc2ccccc2OCC(O)CNC(C)(C)C)n1 (stereo not drawn) -0.0138
Cc1ccc(N2C(=O)SC(N(CC(=O)O)c3ccc(C)cc3)C2=O)cc1 (stereo not drawn) 0.244
Cc1ccc(C(=O)N2CCCC(c3ccccc3)=N2)cc1 -0.95
CCOC(=O)C1CCN(C(=O)c2ccccc2N(C)S(=O)(=O)c2ccccc2)CC1 0.0133
Cc1nc2sc3c(c2c(=O)n1NC(=O)CCl)CCCC3 -0.421

B-score, active:
CCOc1ccc2nc(N3CCCN(C(=O)Nc4ccccc4C)CC3)c(C#N)cc2c1 -5.81
COC(=O)C[n+]1cccc2ccccc21 -4.33
O=C(Cc1ccccc1Cl)N1CCN(c2ccccn2)CC1 -4.7
Cc1ccccc1N1CCN(CCCOc2ccc3c(C)cc(=O)oc3c2)CC1 -4.08
CN(c1ccccc1)c1ccc(/C=c2\s/c(=C(/C#N)C(=O)C(C)(C)C)n(Cc3ccco3)c2=O)cc1 -5.56
COC(=O)C1=C(C)NC2=C(C(=O)c3ccccc32)C1c1ccc(-c2ccc(C(=O)O)cc2)o1 (stereo not drawn) 3.35
CN(NC(=O)c1ccccc1F)c1nc(C(F)(F)F)nc2ccccc12 2.83
COc1ccc(N=Cc2c(O)[nH]c3ccccc23)cc1OC 2.81
S=c1[nH]nc(-c2cccnc2)n1/N=C/C(Cl)=C\c1ccccc1 -3.13
Cc1ccc(C(=O)C[n+]2cc(-c3ccccc3)n3c2CCCCC3)cc1 -3.3
O=C(CN1CCCCCC1)NCCN1C(=O)S/C(=C\c2ccccc2Cl)C1=O -2.58
CC1CCCN(S(=O)(=O)c2ccc(N(C(=O)c3cnccn3)C(C(=O)NC3CCCCC3)c3cccs3)cc2)C1 (stereo not drawn) -3.38
Cc1ccccc1CCN(CC(=O)NC1CCCCC1)C(=O)c1csnn1 -3.14
CSc1cccc(NC(=S)N(Cc2ccccc2)Cc2ccccn2)c1 -1.37
O=C1C(=O)N(c2ccccc2)c2ccccc21 3.08
COc1cc2c(cc1O)C(SC)=NC(C)(C)C2 -6.55
CCCCCCCCCCOC(=O)C[N+](C)(C)CC1CCCCC1O (stereo not drawn) -1.79
Cc1nc2ccccc2nc(=O)c1NNc1ccc([N+](=O)[O-])cc1 3.6
Cc1ccc(-n2[nH]c(C)c(/C=N/N3C(=O)c4cccc5cccc(c45)C3=O)c2=O)cc1 3.89
